In the library only some 2.4% were active in any assay of this set; here they are far more common.
D2 ag-1: human D2 receptor agonism in beta-arrestin assay | P14416 | DiscoveRx PathHunter D2 beta-arrestin, luminescence, 90 min; 100% = 57 uM dopamine signal | activation, % (concentration not given with the values) | hit rate 0.084% among 360,000 | AID 624465; in the data active = activation above about 40%; inconclusive = between about 15% and that limit
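DiscoveRx PathHunter D2 beta-arrestin cells (2,100/well) attached overnight, then compound-stimulated 90 min at 37 C in HBSS/10 mM HEPES/0.1% Tween-20 buffer; beta-galactosidase complementation read by luminescence after 1 h at ambient temperature. Dopamine 57 uM final (EC100) as control.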
D2 PAM-1: D2 dopamine receptor (human) potentiation; P14416; HEK293 T-REx D2, calcium flux, EC20 dopamine potentiation; potentiation, % at 10 µM; hit rate 0.34% among 340,000; AID 485347;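 active = potentiation over 3 SD above the plate norm, cut at about 30% in these data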; note: 0% is about no effect
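Tetracycline-induced HEK293 T-REx cells force-coupled to calcium signalling expressed D2; compounds were pin-added after a 10 s baseline, read kinetically 180 s, then an EC20 dopamine challenge followed with a further 180 s calcium read.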
D2 PAM-2: human D2 receptor positive allosteric modulation; DiscoveRx D2 beta-arrestin cells, luminescence, 90 min; 100% = 57 uM dopamine signal; potentiation, % (concentration not given with the values); hit rate 0.23% among 360,000; in the data active = potentiation above about 50%; inconclusive = mostly about 30% to 49%
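D2 cells co-treated with compound plus 50 nM dopamine (EC20) for 90 min at 37 deg C to detect potentiation. Beta-arrestin recruitment was read as enzyme-fragment luminescence after 1 h at ambient temperature. Full response was set by 57 uM dopamine.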
D2 antagonist: antagonists of human D2 dopamine receptor. inhibition, % at 10 µM. HEK293 TREx D2 cells, calcium flux, dopamine EC80. hit rate 2% among 340,000. P14416. AID 485344; in the data active = inhibition above about 30%; inactive = below that, where a call was filed; note: 0% is about no effect
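Calcium flux kinetic readout in an inducible HEK293 TREx D2 line plated overnight at 30 C. After 180 s compound exposure, an EC80 dopamine challenge follows with another 180 s kinetic read to detect antagonism.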
D2 ag-2: activates the human D2 dopamine receptor | HEK293 T-REx D2 cells, calcium flux agonist mode | activation, % at 2 µM | hit rate 0.53% among 340,000 | AID 485358;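 active = activation over 3 SD above normal in the single-dose calcium agonist read, cut at about 30% in these data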; note: 0% is about no effect
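HEK293 Trex D2 cells, tetracycline-induced, o/n 30 C 5% CO2; no-wash Ca dye, RT 30–90 min; 10-cycle baseline, 23 nl cpd added, kinetic Ca read 180 s; agonist hits = positive Ca response.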
D3 arrestin ag: D3 receptor agonism confirmed, beta-arrestin readout; shares compounds with D2 ag-2; DiscoveRx D3 beta-arrestin cells, luminescence, 90 min; Potency, µM (top dose mostly 76.9 µM), for inactives: at the top dose activation, actives largely listed as activators; hit rate 4% among 2,300;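 note: potency is the fitted concentration of half-maximal effect; 100% = dopamine control response; nearly all actives have a fitted effect of over 70% in size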
Target sequence (P35462 whole entry, looked up): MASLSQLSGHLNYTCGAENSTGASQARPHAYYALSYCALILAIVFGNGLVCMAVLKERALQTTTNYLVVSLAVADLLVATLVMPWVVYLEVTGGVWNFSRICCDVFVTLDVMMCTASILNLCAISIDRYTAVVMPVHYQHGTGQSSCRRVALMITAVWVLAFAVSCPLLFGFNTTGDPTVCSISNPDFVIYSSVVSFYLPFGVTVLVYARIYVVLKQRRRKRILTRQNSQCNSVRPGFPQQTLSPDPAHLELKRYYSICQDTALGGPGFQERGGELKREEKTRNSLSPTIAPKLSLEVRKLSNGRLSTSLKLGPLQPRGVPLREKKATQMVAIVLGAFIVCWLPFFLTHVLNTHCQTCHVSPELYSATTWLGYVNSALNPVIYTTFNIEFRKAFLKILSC
D2 ag-3: activates human D2 dopamine receptor in D3 counterscreen; shares compounds with D2 ag-2; DiscoveRx PathHunter D2 beta-arrestin, luminescence, 90 min; response scale: percent relative to full dopamine signal; Potency, µM (titrated, usually from 76.9 µM), for inactives: at the highest dose activation, usual class: activators; hit rate 5.9% among 2,300; AID 720507; note: potency is the fitted concentration of half-maximal effect; % of control where 0% means no effect; nearly all actives have a fitted effect of over 70% in size
* marks the source's active call; other numbers are inactive results; ? = inconclusive; . = no result given. Unless noted, calls come from the whole dose curve; as a rule, active = well fitted activation curve with a large enough effect; inconclusive = small, poorly fitted or top-dose-only effect; inactive = flat fitted curve, though single readings scatter.

SMILES	D2 ag-1	D2 PAM-1	D2 PAM-2	D2 antagonist	D2 ag-2	D3 arrestin ag	D2 ag-3
COC(=O)c1ccc(NC(=O)CCN2CCN(c3ccccc3)CC2)cc1	?	-8.3	9.3	50.3*	53.9*	?	?
O=c1[nH]c(CN2CCN(S(=O)(=O)/C=C/c3ccccc3)CC2)nc2ccccc12	0.3	-6.7	4.2	-35.4	0.5	.	.
CCN1CCN(c2ccc(S(=O)(=O)N3CCOCC3)cc2NC(=O)C(C)Oc2ccc(F)cc2)CC1 (configuration not stated)	4.3	8.2	-7.5	1.5	-0.2	-10.8%	-1.7%
O=C(COc1ccccc1[N+](=O)[O-])N(Cc1ccccc1)c1ccccn1	?	-30.2	11.0	21.2	52.5*	?	?
COc1ccc(NC(=O)Cn2c(=O)n(CCCC(=O)NCCc3ccc(C)cc3)c(=O)c3ccccc32)cc1Cl	.	-2.6	.	.	0.4	.	.
CCCN(Cc1nnc(-c2cccs2)o1)C(=O)CN1C(=O)NC2(CCC(C)CC2)C1=O (configuration not stated)	-3.8	12.9	-0.3	2.1	0.1	.	.
COc1cc(CN2CCN(CCCc3ccccc3)CC2CCO)cc(OC)c1 (configuration not stated)	5.3	-27.2	-22.8	65.3*	63.0*	-0.4%	5.1%
O=C(C[C@H]1C/C=C\C[C@@H](Cc2ccc(F)cc2)C(=O)OC[C@H]2CCCN2C1=O)NCCO	0.1	.	3.4	.	.	.	.
Cc1cc(C)cc(NC(=O)CN2CCN(c3ccccn3)CC2)c1	2.2	11.9	-24.7	15.8	3.4	.	.
CCCn1c(COc2ccccc2)nc2ccccc21	?	.	2.8	.	.	?	18.3%
O=C(CN(c1ccc(Cl)c(C(F)(F)F)c1)S(=O)(=O)c1ccccc1)N1CCc2ccccc2C1	.	-12.4	.	.	1.0	.	.
Brc1ccc(CN2CCN(c3ccccc3)CC2)o1	8.5	-18.7	-12.8	50.5*	72.0*	6.6%	22.9%
COc1ccc2[nH]c(=O)c(CN(CCc3ccccc3)Cc3nnnn3CC3CCCO3)cc2c1 (configuration not stated)	-0.5	-18.5	-12.5	-14.2	28.4	?	6.4%
O=C(NCCN1CCN(c2ccccc2)CC1)Nc1cccc(Cl)c1	?	-29.9	-8.5	72.5*	74.6*	?	21.1%
COc1ccc([N+](=O)[O-])c(OC)c1C(=O)Nc1ccc(F)cc1F	-0.3	0.7	-10.4	22.4	-0.4	-6.4%	-2.0%
O=C(NCC(c1ccco1)N1CCN(c2ccccc2)CC1)C(=O)NC1CC1 (configuration not stated)	13.0	1.2	?	19.6	12.7	?	?
CCOc1ccc(C(=O)N/N=C(\c2ccccc2)c2ccccn2)cc1	-4.4	5.3	-27.7	21.5	-0.9	-23.1%	-10.9%
C=CCN(CC=C)CCOc1cc(C)ccc1[N+](=O)[O-]	-3.0	-28.5	-3.1	-8.1	20.7	7.5%	5.9%
C/C(=N\NC(=O)c1nnn(-c2nonc2N)c1-c1ccc2c(c1)OCO2)c1cccs1	-1.4	7.5	-5.2	36.8*	32.3*	-1.5%	-2.6%
CCOC(=O)C1(Cc2ccccc2)CCN(Cc2cnn(CC)c2)CC1	1.4	-3.8	-5.7	6.7	0.3	.	.
Cc1ccc(Cc2c(C)nc3nc(SCC(=O)NCCC(C)C)nn3c2C)cc1	.	7.0	.	.	0.2	.	.
COc1ccc(/C=C\C(=O)NCC(=O)N/N=C/c2ccc(O)cc2O)cc1	-3.7	-16.5	-22.1	-10.4	-1.7	.	.
O=C(COC(=O)c1ccc(CNS(=O)(=O)c2ccc(F)c(Cl)c2)cc1)NCC1CCCCC1	1.3	-23.1	-7.8	18.5	68.9*	0.2%	-1.3%
Cc1cccc(C(=O)O[C@H]2[C@H](C)NS(=O)(=O)[C@H]3CC4C=C[C@]23O4)c1	-3.1	.	-9.6	.	.	.	.
O=C(Nc1ccccc1C(F)(F)F)N1CCC(N2CCCCC2)CC1	-3.7	9.3	-9.3	-2.0	0.6	.	.
SMILES	D2 ag-1	D2 PAM-1	D2 PAM-2	D2 antagonist	D2 ag-2	D3 arrestin ag	D2 ag-3
CC(=O)c1cccc(NC(=S)N2CCC(Cc3ccccc3)CC2)c1	-1.7	-8.1	-16.5	8.1	0.2	.	.
CC(c1ccccc1)n1c(-c2cccs2)nc2c(c(=O)c3ccccc3n2C)c1=O (configuration not stated)	-2.4	20.4	-9.2	9.0	2.2	-10.2%	-4.5%
Cc1ccc2c(c1)N(C(=O)CCC(=O)N1CCN(c3ccccn3)CC1)CC(C)O2 (configuration not stated)	-4.0	-17.9	-3.1	-11.8	50.0*	12.4%	8.6%
OC1(c2ccccc2)CNCCc2ccccc21 (configuration not stated)	1.7	3.9	-6.0	-10.3	-0.6	.	.
CSCCNC(=O)C1(C)CCN1C(=O)C/C=C/c1ccccc1 (configuration not stated)	-2.5	.	-4.6	.	.	.	.
COc1cccc(S(=O)(=O)NCc2ccc(C(=O)N3CCN(c4ccccc4)CC3)cc2)c1	?	-16.3	4.7	56.4*	59.4*	-5.4%	?
COc1ccc(N=C2S/C(=C\c3cc(C)n(C)c3C)C(=O)N2CC(C)C)cc1	-8.1	10.8	-8.0	13.3	0.4	.	.
COC(=O)C1CCN(CC(=O)Nc2cc(C)c3c(=O)oc4ccccc4c3n2)CC1	.	-3.1	.	.	8.1	.	.
CCOC(=O)NC(=O)/C(C#N)=N\Nc1cccc(Cl)c1	4.5	9.3	-2.3	38.1*	6.8	9.2%	-1.7%
CC(NC(=O)c1ccc2c(c1)OCO2)C(c1cccs1)N1CCN(c2ccccc2)CC1 (configuration not stated)	-1.8	-24.2	-1.3	-7.5	42.8*	0.0%	2.8%
COc1ccc(CNC(C)CCc2ccccc2)cc1 (configuration not stated)	3.5	-26.1	-24.5	61.5*	64.5*	-1.1%	9.7%
COc1cccc(NC(=O)C2CCN(S(=O)(=O)c3ccc4c(c3)CC(C)N4C(C)=O)CC2)c1 (configuration not stated)	-1.1	-6.8	-26.4	17.2	-1.1	.	.
Cc1ccc(C(=O)NCC(=O)NCC(=O)OCC(=O)c2ccc(F)cc2)cc1	-0.2	-19.7	-4.6	6.2	48.7*	-6.2%	-5.3%
Cc1ccc(C(=O)c2oc3ccccc3c2NC(=O)C(C)Oc2ccccc2Cl)cc1 (configuration not stated)	.	-2.7	.	.	0.5	.	.
